HepG2 tox: kills HepG2 cells in TGF-b inhibitor counter-screen; HepG2 CAGA-GFP viability, ATP luminescence, 18 h; actives 0.76% (n = 410,000); Potency, µM (top dose mostly 46.1 µM), without a hit: at the top dose activity change, negative = cytotoxicity, usual class: cytotoxic
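HepG2 CAGA-GFP cells (1000/well, DMEM with 1% FBS) received compound, then TGF-beta at 500 pg/mL final, and were incubated 18 hours at 37 degrees C. Viability was read by CellTiter-Glo luminescence. Media-only wells were set as complete cell-killing and DMSO as no toxicity.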
ATXN2 expr inh: ATXN2 expression inhibition; HEK-293 ATXN2-luciferase reporter, luminescence, 24 h; actives 0.72% (n = 360,000); AID 1745845; Potency, µM (series often up to 57 µM), without a hit: top-dose activity change, negative = inhibition, hits mostly inhibitors; also: % is scaled to controls: 0 for no effect and ±100 for the full control effect; nearly all actives have a fitted effect of over 55% in size
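qHTS (up to 57 uM final) was run with 24 h compound exposure of reporter cells at 37 °C. Each well was multiplexed: SteadyGlo luminescence measured ATXN2-luciferase expression after a fluorogenic Gly-Phe-AFC viability readout (25 uM final).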
S2 tox: viability counter-screen for ATXN expression inhibitors | S2 cells (HEK-293 line with an ATXN2-luciferase reporter) viability, CellTiter-Fluor protease fluorescence, 24 h | Potency, µM (titrated, usually from 56.7 µM), usual class: cytotoxic | actives 0.49% (n = 400,000); also: nearly all actives have a fitted effect of over 40% in size
Apoferritin bind: binds horse apoferritin like a general anesthetic; P02791; apoferritin/1-aminoanthracene competitive binding, fluorescence; Potency, µM (highest dose often 77.5 µM), for the others: at the highest dose activity change, negative = displacement, most hits filed as inhibitors; actives 0.074% (n = 350,000); AID 485281; also: % is scaled to controls: 0 for no effect and ±100 for the full control effect; nearly all actives have a fitted effect of over 20% in size
Target sequence (P02791 2-175 limits assumed): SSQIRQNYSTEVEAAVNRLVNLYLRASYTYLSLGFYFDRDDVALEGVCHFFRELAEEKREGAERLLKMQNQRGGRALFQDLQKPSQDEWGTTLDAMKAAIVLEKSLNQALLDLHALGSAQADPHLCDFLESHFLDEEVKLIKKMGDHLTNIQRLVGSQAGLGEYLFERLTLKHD
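Concentration-response curves derived by four-parameter Hill fitting of normalized fluorescence, where compounds displaced 1-AMA from 10 uM horse apoferritin following a brief 10 min room-temperature incubation; propofol titration acted as positive control.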
TGFb SMAD3 inh: blocks TGF-b signaling; HepG2 CAGA-GFP TGF-b/SMAD3 reporter, GFP fluorescence, 18 h; TGF-beta stimulated, 500 pg/mL final; Potency, µM (titrated, usually from 46.1 µM), without a hit: at the highest dose activity, negative = inhibition, actives largely listed as inhibitors; actives 1.2% (n = 410,000); AID 588855; also: % is scaled to controls: 0 for no effect and ±100 for the full control effect; nearly all actives have a fitted effect of over 65% in size
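HEPG2 CAGA-GFP reporter cells (1000/well, DMEM with 1% FBS) received compounds, then recombinant TGF-beta at 500 pg/mL final for 18 hours at 37 degrees C. Per-cell GFP summed per well was normalised to unstimulated and stimulated DMSO controls before curve fitting.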
* hit, by the source's call; ! = not confirmed by another sample; [ ] = another dose, or the depositor's remark. Sampled rows, rich in hits. Any-hit rate of the full collection: about 2.4%. Calls follow the shape of the dose curve; as a rule, active = well fitted curve in the direction sought with a large enough effect; inconclusive = small, poorly fitted or top-dose-only effect, or another doubt; inactive = no such curve, though single readings can be large; an effect the other way counts as inactive or inconclusive. Potency is read from the fitted curve at half-maximal effect.

N#Cc1c(N)[nH]c2ccc(Sc3ccccc3)cc12 was read as HepG2 tox 0.6%, ATXN2 expr inh 2.3%, S2 tox inconclusive and TGFb SMAD3 inh 15.8µM*.
`Cc1ccc2oc(=O)c(S(=O)(=O)c3ccc(C(C)(C)C)cc3)cc2c1` gave HepG2 tox 0.8%, ATXN2 expr inh 1.5%, S2 tox inactive, Apoferritin bind -11.1% and TGFb SMAD3 inh inconclusive.
`O=S(=O)(Nc1ccc(O)c2ccccc12)c1ccc(F)cc1` gave HepG2 tox 5.01µM*, ATXN2 expr inh 31.6µM*, S2 tox inconclusive and TGFb SMAD3 inh inconclusive.
c1ccc2c(c1)SCc1c-2[nH]c2ccccc12 was read as Apoferritin bind -22.9%.
`CCCCCCCn1c2c(c(=N)c3c1CCC3)CCCC2` gave HepG2 tox -12.5%, ATXN2 expr inh 1.89µM*, S2 tox inconclusive, Apoferritin bind -8.2% and TGFb SMAD3 inh inconclusive.
O=C(Nc1cccc(C(F)(F)F)c1)c1ccc(F)c(S(=O)(=O)N2CCc3ccccc3C2)c1 was read as HepG2 tox -33.5%, Apoferritin bind inconclusive and TGFb SMAD3 inh 11.2µM*.
For CCN(CCN(C)C)C(=O)C1CCN(S(=O)(=O)c2c(C)noc2/C=C/c2ccccc2F)CC1 the results were HepG2 tox 15.8µM*!, S2 tox inconclusive, Apoferritin bind -18.0% and TGFb SMAD3 inh inconclusive.
For CCOC(=O)c1cc(-c2ccc(OC)cc2)n(CCC(=O)NC2CCN(Cc3ccccc3)CC2)c1C the results were HepG2 tox -77.6%, S2 tox inactive, Apoferritin bind -17.0% and TGFb SMAD3 inh inconclusive.
`Cc1nnc(Sc2nc3ccccc3o2)c2ccccc12` gave HepG2 tox -67.7%, ATXN2 expr inh 2.1%, S2 tox inactive, Apoferritin bind -5.6% and TGFb SMAD3 inh 12.6µM*.
For COc1ccc(CNc2oc(COc3ccc(Cl)cc3)nc2C#N)cc1 the results were HepG2 tox -29.3%, ATXN2 expr inh -6.2%, S2 tox inactive, Apoferritin bind 57.4% and TGFb SMAD3 inh inconclusive.
`Nc1ncnc2c1c(-c1ccc(Oc3ccccc3)cc1)cn2C1CCCC1` gave HepG2 tox -70.1%, ATXN2 expr inh -33.9%, S2 tox inconclusive and TGFb SMAD3 inh 22.4µM*.
Screening O=C(Nc1ccc(Cl)cc1)N1CCN(c2ccc3nnc(-c4ccc(F)cc4)n3n2)CC1 returned HepG2 tox -26.5%, ATXN2 expr inh inconclusive, S2 tox inconclusive, Apoferritin bind -9.8% and TGFb SMAD3 inh 14.1µM*.
Screening O=c1[nH]c2ccc(Cl)cc2c(-c2ccccc2)c1SC(=S)N1CCCCC1 returned HepG2 tox -2.8%, ATXN2 expr inh -4.0%, S2 tox inactive, Apoferritin bind inconclusive and TGFb SMAD3 inh -4.7%.
NC(=NCCCCCCN=C(N)/N=C(\N)Nc1ccc(Cl)cc1)/N=C(\N)Nc1ccc(Cl)cc1 was read as HepG2 tox -28.3%, ATXN2 expr inh 20µM*!, S2 tox 31.6µM*!, Apoferritin bind inconclusive and TGFb SMAD3 inh inconclusive.
Screening COC(=O)N=Nc1c(O)[nH]c2ccc(Br)cc12 returned HepG2 tox 9.8%, ATXN2 expr inh -24.6%, S2 tox inactive, Apoferritin bind 0.0% and TGFb SMAD3 inh 7.1%.
For O=C1[C@H](Cc2ccccc2)NC/C=C\C[C@H](c2ccco2)N1Cc1ccccc1 the results were HepG2 tox 1.0% and TGFb SMAD3 inh -7.6%.
Screening O=C1/C(=C/c2ccccc2)CSc2sccc21 returned HepG2 tox 6.0%, ATXN2 expr inh 48.1%, S2 tox inactive, Apoferritin bind 14.1µM* and TGFb SMAD3 inh -2.2%.
O=C(Nc1ccc(F)c(F)c1)c1cc(S(=O)(=O)NC2CCCCCC2)ccc1F was read as HepG2 tox -97.4%, Apoferritin bind inconclusive and TGFb SMAD3 inh inconclusive.
Screening O=C(c1ccc(C(=O)N2CCC(N3CCCC3)CC2)c(Nc2ccccc2)c1)N1CCC(N2CCCC2)CC1 returned ATXN2 expr inh -7.3%.
`COc1ccc(-c2nc(-c3ccccn3)ncc2S(C)(=O)=O)cc1` gave HepG2 tox 14.8%, ATXN2 expr inh 8.6%[11.3 µM], S2 tox inactive, Apoferritin bind -7.1% and TGFb SMAD3 inh -8.3%.
Screening CC(C)C[C@H]1CN([C@@H](Cc2ccccc2)CN2CCCC2CN2C(=S)NC[C@@H]2Cc2ccccc2)C(=S)N1CC1CCCCC1 (stereo partly drawn) returned ATXN2 expr inh 0.0% and S2 tox inconclusive.
Screening Cc1cc(C)c2c(=O)n3c(nc2c1)C(Cc1ccccc1)NC(=O)c1cccnc1-3 (stereo not drawn) returned HepG2 tox -29.4%, ATXN2 expr inh -34.7%, S2 tox 10µM* and TGFb SMAD3 inh inconclusive.
Screening c1cc2c(cc1Cc1cncc(Cc3ccc4c(c3)OCO4)c1)OCO2 returned HepG2 tox 5.7% and TGFb SMAD3 inh 21.8%.
O=C(CCC(=O)N1CC2CCCN2c2ccccc21)NCc1cccc(Cl)c1 (stereo not drawn) was read as HepG2 tox -25.0%, Apoferritin bind 256.8% and TGFb SMAD3 inh inconclusive.
Screening COc1ccccc1NNC(=O)c1cc(C(C)(C)C)nn1Cc1ccccc1 returned HepG2 tox -15.0%, ATXN2 expr inh 34.4%, S2 tox inactive, Apoferritin bind -17.0% and TGFb SMAD3 inh -0.4%.
`CCn1c(C)nc2cc(C(=O)N/N=C/c3cccc(OC)c3O)ccc21` gave HepG2 tox -4.9%, ATXN2 expr inh 14.1µM*, S2 tox inactive, Apoferritin bind -23.1% and TGFb SMAD3 inh 0.1%.
For CN1C/C(=C/c2ccncc2)C(=O)/C(=C/c2ccncc2)C1 the results were HepG2 tox -3.9%, ATXN2 expr inh 4.5%, S2 tox inactive, Apoferritin bind 0.0% and TGFb SMAD3 inh 1.2%.
`N#CCCN(Cc1ccccc1)C(CCc1ccccc1)C(=O)NC1CCCCC1` (stereo not drawn) gave HepG2 tox -33.8%, ATXN2 expr inh inconclusive, S2 tox inconclusive and TGFb SMAD3 inh 12.6µM*.
`Cn1c2ccccc2c2c3c(c4c5ccccc5n(CCC#N)c4c21)CNC3=O` gave ATXN2 expr inh 6.85µM* and Apoferritin bind 20.2%.
Screening O=[N+]([O-])c1ccc2c(c1)/C(=C/c1ccc(C=S)cc1)C=C2 returned HepG2 tox -0.9% and TGFb SMAD3 inh -7.8%.
C=C1CCN(C(C)C(=O)OCc2ccc(C)cc2)S(=O)(=O)c2ccccc21 (stereo not drawn) was read as HepG2 tox -28.4%, Apoferritin bind -2.9% and TGFb SMAD3 inh 2.4%.
For CN(Cc1ccccc1)c1ccc(S(=O)(=O)N2CCC(C(=O)O)CC2)cc1[N+](=O)[O-] the results were HepG2 tox 14.8%, ATXN2 expr inh -2.2%, S2 tox inactive, Apoferritin bind -5.3% and TGFb SMAD3 inh 12.9%.
Screening Cc1ccccc1-c1ccc(CN2CCc3nnc(CNC(=O)c4ccccn4)n3CC2)cc1 returned S2 tox inactive.

Assay outcomes deposited in PubChem by National Center for Advancing Translational Sciences (NCATS).
